Tests used:
Conditions in all cases: concentration: 1 μM,replicates: in singlicate; n = 1
TESK1 = test system: TESK1
TGFBR1 = test system: TGFBR1
TGFBR2 = test system: TGFBR2
TIE1 = test system: TIE1
TIE2 = test system: T1, TIE2
T1 construct: gene TEK

TLK1 = test system: TLK1
TLK2 = test system: TLK2
TNIK = test system: TNIK
TNK1 = test system: TNK1
TNK2 = test system: TNK2
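Also: KINOMEscan kinase panel screen.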

Row | SMILES | %Inh (TESK1) [%] | %Inh (TGFBR1) [%] | %Inh (TGFBR2) [%] | %Inh (TIE1) [%] | %Inh (TIE2) [%] | %Inh (TLK1) [%] | %Inh (TLK2) [%] | %Inh (TNIK) [%] | %Inh (TNK1) [%] | %Inh (TNK2) [%]
1 | Cc1ccc2c(-c3ccnc(Nc4ccc(C(F)(F)F)cc4)n3)cnn2n1 [GW819776] | 0 | 21 | 60 | 0 | 6 | 18 | 17 | 9 | 13 | 0
2 | O=C(Nc1cccc(C(F)(F)F)c1)c1cccc(Oc2ccc3nccn3n2)c1 | 7 | 0 | 0 | 39 | 0 | 3 | 0 | 0 | 36 | 0
3 | Cc1ccc(Nc2ccnc(Nc3ccc4c(c3)CS(=O)(=O)C4)n2)cc1O.Cl [GW579362] | 53 | 82 | 99.4 | 88 | 56 | 30 | 35 | 68 | 85 | 80
4 | C[C@@H](Oc1cc(-n2cnc3ccc(-c4ccncc4)cc32)sc1C(N)=O)c1ccccc1Cl [GSK483724] | 37 | 0 | 0 | 41 | 0 | 0 | 0 | 9 | 0 | 25
5 | CC(C)c1nc(-c2cccc(NS(=O)(=O)c3ccccc3)c2)c(-c2ccnc(Nc3ccc4c(c3)CN(C)CC4)n2)s1 [GSK1649598] | 97.5 | 94.1 | 94.8 | 91.5 | 99 | 41 | 33 | 93.7 | 100 | 96.2
6 | Cl.Cl.NC[C@H](CC1CCCCC1)NC(=O)c1ccc(-c2ccnc3[nH]ccc23)s1 [GSK1581428] | 0 | 0 | 0 | 100 | 0 | 1 | 4 | 12 | 0 | 0
7 | c1ccc(Oc2ccc(Nc3ccnc4ccc(-c5ccccn5)cc34)cc2)cc1 [GW407034] | 29 | 10 | 0 | 2 | 2 | 0 | 0 | 0 | 28 | 23
8 | COc1cccc(OC)c1C(=O)Nc1cccc(-c2nn3ccccc3c2-c2ccnc(Nc3cccc(F)c3)n2)c1 [GSK361065] | 1 | 0 | 17 | 19 | 12 | 19 | 0 | 6 | 31 | 29
9 | Cn1ccc2ncnc(Oc3ccc(NC(=O)Nc4cccc(C(F)(F)F)c4)c(Cl)c3)c21 | 0 | 17 | 0 | 85 | 94.8 | 74 | 0 | 18 | 6 | 0
10 | CCCC(=O)Nc1n[nH]c2ncccc12 [SB-601436] | 5 | 0 | 0 | 0 | 0 | 0 | 0 | 0 | 0 | 0
11 | CC(=O)Nc1ccc(-c2cc3ncnc(SCC(=O)O)c3s2)cc1 | 6 | 7 | 46 | 17 | 6 | 20 | 8 | 16 | 0 | 0
12 | O=C(Nc1cccc(Oc2ccc3nccn3n2)c1)Nc1cccc(C(F)(F)F)c1 | 11 | 4 | 0 | 75 | 5 | 14 | 0 | 51 | 26 | 0
13 | CS(=O)(=O)Nc1ccc(-c2ccnc3[nH]ccc23)cc1 [GSK993273] | 4 | 0 | 0 | 28 | 3 | 63 | 63 | 32 | 0 | 14
14 | NC(=O)c1ccc(-c2cc3ncnc(SCC(=O)O)c3s2)cc1 | 6 | 0 | 40 | 0 | 13 | 5 | 0 | 33 | 0 | 0
15 | O=C1NCCc2[nH]c(-c3ccncc3)cc21 | 6 | 33 | 44 | 0 | 5 | 31 | 8 | 35 | 15 | 0
16 | O=C(Nc1ccccc1)c1cccc(Oc2ccc3nccn3n2)c1 | 0 | 0 | 0 | 94.1 | 0 | 100 | 0 | 0 | 33 | 0
17 | Cc1ccc(CC(=O)N2CCc3cc(-c4cn(C)c5ncnc(N)c45)ccc32)cc1 [GSK2634758] | 36 | 0 | 0 | 89 | 48 | 0 | 0 | 1 | 0 | 42
18 | CN(c1ccccc1CNc1nc(Nc2ccc3c(c2)CC(=O)N3)ncc1C(F)(F)F)S(C)(=O)=O | 0 | 0 | 16 | 90.6 | 49 | 0 | 0 | 1 | 83 | 53
19 | COc1cc2c(Nc3ccc(NC(=O)c4ccccc4)cc3)ncnc2cc1OCCCN1CCOCC1 [GSK301329] | 37 | 0 | 0 | 24 | 0 | 0 | 0 | 0 | 56 | 66
20 | Cn1ccc2ncnc(Oc3ccc(NC(=O)Nc4cnn(C(C)(C)C)c4)c(Cl)c3)c21 | 0 | 13 | 5 | 78 | 73 | 17 | 0 | 72 | 0 | 0
21 | C[C@@H]1CNc2c(sc3ccc4nc(-c5ccc(O)cc5)ccc4c23)C(=O)N1 | 8 | 1 | 60 | 0 | 25 | 24 | 0 | 42 | 14 | 0
22 | CCn1c(-c2nonc2N)nc2cncc(Br)c21 [SB-738004] | 19 | 0 | 0 | 0 | 0 | 9 | 6 | 18 | 0 | 0
23 | CCOC(=O)N1CCC(n2cnc(-c3ccc(F)cc3)c2-c2ccnc(N)n2)CC1 [SB-219952] | 12 | 23 | 10 | 12 | 10 | 26 | 2 | 32 | 21 | 12
24 | CN1CCN(CCNc2nc3cc(Oc4ccc(NC(=O)Nc5cc(C(F)(F)F)ccc5F)cc4)ccc3[nH]2)CC1.Cl.Cl [GW768504] | 0 | 6 | 4 | 89 | 60 | 0 | 2 | 0 | 30 | 0
25 | COc1cc(Nc2nccc(N3CCC(NC(=O)c4cccc(C#N)c4)C3)n2)cc(OC)c1OC (stereo not drawn) [GSK1379751] | 19 | 4 | 0 | 32 | 0 | 4 | 0 | 0 | 98.9 | 10
26 | Cc1cccc2c(-c3ccncc3)c(-c3ccc(F)cc3)nn12.Cl [GW461487] | 0 | 8 | 0 | 0 | 0 | 10 | 2 | 7 | 0 | 9
27 | CCN1CCN(CCCC(=O)Nc2n[nH]c3nc(-c4ccc(O)cc4)c(Br)cc23)CC1 [SB-731579] | 0 | 0 | 0 | 19 | 0 | 8 | 0 | 7 | 34 | 0
28 | Cn1ccc2ncnc(Oc3ccc(NC(=O)Nc4ccnc(C(F)(F)F)c4)c(Cl)c3)c21 | 0 | 0 | 53 | 76 | 11 | 6 | 0 | 0 | 0 | 0
29 | CN(c1ccc2c(c1)nc(NCc1ccc(F)cc1)n2C)c1ccnc(Nc2ccc(CS(C)(=O)=O)cc2)n1.Cl [GW813244] | 4 | 0 | 2 | 92.2 | 37 | 15 | 10 | 22 | 43 | 0
30 | CCNCC(Cc1ccccc1)NC(=O)c1cc(Br)c(-c2ccnc3[nH]ccc23)s1.Cl.Cl (stereo not drawn) [GSK1383280] | 24 | 0 | 0 | 75 | 0 | 18 | 16 | 50 | 0 | 10
